M1 PAM: human CHRM1 positive allosteric modulation; P11229; CHO-K1 hM1, Fluo-8 calcium fluorescence, ACh EC20; 0% = ACh EC20, 100% = maximal ACh; activation, % at 3 µM; 360,000 compounds, 0.088% hits; AID 588819; in the data active = activation above about 19%, passing the limit was not always enough
Target sequence (P11229 whole entry, looked up): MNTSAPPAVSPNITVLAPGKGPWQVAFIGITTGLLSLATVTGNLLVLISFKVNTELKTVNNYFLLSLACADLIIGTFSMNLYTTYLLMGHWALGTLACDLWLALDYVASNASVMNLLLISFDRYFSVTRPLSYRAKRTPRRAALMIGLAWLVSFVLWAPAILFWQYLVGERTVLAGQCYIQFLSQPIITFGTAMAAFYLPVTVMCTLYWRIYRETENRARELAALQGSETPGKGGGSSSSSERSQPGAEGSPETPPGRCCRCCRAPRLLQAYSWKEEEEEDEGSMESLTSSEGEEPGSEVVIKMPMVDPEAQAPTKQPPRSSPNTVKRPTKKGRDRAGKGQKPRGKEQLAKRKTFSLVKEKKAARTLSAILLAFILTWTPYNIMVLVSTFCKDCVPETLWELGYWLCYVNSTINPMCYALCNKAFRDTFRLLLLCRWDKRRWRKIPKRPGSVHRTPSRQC
CHRM1 agonist: activates human CHRM1 receptor; P11229; CHO-K1 hM1, Fluo-8 calcium fluorescence, agonist mode; 0% DMSO, 100% acetylcholine EC100; activation, % at 3 µM; 360,000 compounds, 0.33% hits;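 active = activation above the run's mean compound activation plus 3 SD, cut at about 16% in these data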;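 also: peak over basal fluorescence ratio within a 140 s kinetic read after compound addition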
CHO-K1 Ca antag: nonselective inhibitor or artifact in parental CHO-K1 cells. inhibition, % at 3 µM. ATP-induced calcium, Fluo-8 fluorescence. 360,000 compounds, 0.6% hits;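 active = inhibition above a per-plate cutoff, the plate's mean sample inhibition plus 3 SD, cut at about 24% in these data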;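 also: 0% = DMSO plus EC80 ATP and 100% = DMSO alone without ATP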
M1 PAM parental: M1 PAM counterscreen hit in parental CHO-K1 cells | ATP EC20, Fluo-8 calcium fluorescence; 0% at ATP EC20, 100% at ATP max | activation, % at 3 µM | 360,000 compounds, 0.02% hits | AID 602247;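 active = activation above the run cutoff, the mean activation of all test compounds plus 3 SD, cut at about 40% in these data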;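 also: peak over basal fluorescence ratio in a 140 s read after ATP addition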
CHRM1 antagonist: human CHRM1 antagonism | inhibition, % at 3 µM | 360,000 compounds, 1.3% hits | P11229 | CHO-K1 hM1, Fluo-8 calcium fluorescence, ACh EC80 antagonist;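 active = percent inhibition above its own plate's cutoff, namely the mean of that plate's compound wells plus 3 SD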;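 also: peak over basal fluorescence ratio during 140 s after agonist addition; 0% = ACh EC80 plus DMSO and 100% = DMSO alone without agonist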
M1 ag parental: M1 agonist counterscreen hit in parental CHO-K1 cells | Fluo-8 calcium fluorescence; scaled to maximal ATP response, vehicle zero | activation, % at 3 µM | 360,000 compounds, 0.48% hits; in the data active = activation above about 15%;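 also: untransfected CHO-K1 host cells lacking M1 receptor as counterscreen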
* marks the source's active call; other numbers are inactive results. Rows were chosen to be rich in hits. Some 2.4% of all compounds tested hit in one or more screens of this group.

SMILES	M1 PAM	CHRM1 agonist	CHO-K1 Ca antag	M1 PAM parental	CHRM1 antagonist	M1 ag parental
Cc1cccc(C(=O)NC(C)C(c2cccs2)N2CCOCC2)c1 (centres undefined)	-4.8	-0.1	-3.4	11.7	7.3	15.3*
COc1ccc(Nc2nc(Cl)c(C=O)s2)cc1	-16.6	-2.6	7.7	-6.4	36.7*	7.3
CC(=O)Nc1ccc(NC(=O)C(C)Sc2nnc(-c3cccs3)o2)cc1 (centres undefined)	9.1	-2.4	-16.0	16.9	-11.0	1.6
O=c1[nH]c2cc3c(cc2cc1CN(CCc1ccccc1)C(=S)NCCCN1CCOCC1)OCCO3	1.4	-5.8	60.5*	-12.0	-10.8	-1.8
Cc1c(N=Cc2nc3ccccc3[nH]2)c(=O)n(-c2ccccc2)n1C	1.0	-3.5	31.4*	-6.3	0.2	-0.2
COC(=O)[C@@]1(Cc2ccccc2)[C@H]2C(=O)N(C)C(=O)[C@H]2[C@H]2CN=C(SCC(=O)c3ccccc3)N21	-32.5	-11.0	-1.7	9.1	101.6*	0.8
CCOC(=O)c1c(N)sn(-c2ccccc2C)c1=S	-9.4	-3.6	2.4	-2.0	33.7*	0.4
Cc1cc(NC(=O)CSCC(=O)NCc2cccc(C(F)(F)F)c2)no1	2.2	-0.6	-12.5	24.0	-11.9	0.8
O=C(NCc1ccncc1)c1cccc(Cn2cc(Br)cn2)c1	-19.7	-5.1	-8.8	19.2	96.8*	2.3
Cn1c2ccccc2c2n[nH]c(=S)nc21	7.9	-3.5	6.9	12.1	-7.2	15.3*
Brc1cccc(-c2cnc3n2CCCCC3)c1	-18.7	-3.8	-6.5	10.9	48.3*	5.1
CCOC(=O)c1c(C)nc2sc(C(=O)Nc3ccc(OC)cc3)c(N)c2c1-c1ccc(OC)cc1	-3.7	-1.9	13.7	-6.4	12.9	0.1
CC1CN(C(=O)COC(=O)Cc2ccc(Cl)cc2)CC(C)O1 (centres undefined)	1.5	-1.9	-9.6	14.0	-3.5	0.0
C(=N\Nc1nc(-c2ccccc2)cs1)/c1ccncc1	9.4	-11.7	-8.8	22.4	-5.5	0.8
Cc1ccc(C(=O)N2CCN(C/C=C/c3ccccc3)CC2)cc1S(=O)(=O)N1CCOCC1	-26.9	-6.6	-9.5	16.7	73.0*	5.9
COc1ccc(C(=O)NCC(=O)OCc2ccccc2F)cc1	5.2	-3.6	-3.4	-0.9	-7.4	0.1
CN(C)CC/C=C1/c2ccccc2CS(=O)(=O)c2ccccc21	-26.5	-6.2	-9.1	16.9	65.7*	0.9
COc1ccnc2c1c(=O)n(Cc1ccc(Cl)cc1Cl)c(=O)n2C	9.6	1.5	-19.3	8.5	-8.8	3.0
O=C(Nc1ccncc1)Nc1cccc(C(F)(F)F)c1	-3.4	8.1	23.4	-19.8	7.3	14.4
CCN1CCN(c2ccc(S(=O)(=O)N3CCOCC3)cc2NC(=O)c2ccccc2OC(F)F)CC1	3.5	20.2*	-8.0	10.2	-5.0	1.9
CCCCN1C(=O)C(CC(=O)NC2CCCCC2)CC(C(=O)N(CC)CC)=C1C (centres undefined)	-0.6	-3.1	0.4	8.1	3.6	-0.1
CCOC(=O)N1CCC(N2Cc3cccc(C(=O)NCc4ccccn4)c3C2=O)CC1	-22.0	-10.3	-7.9	16.4	27.7*	1.1
C=CCN(c1ccccc1)S(=O)(=O)c1cccc(C(=O)NCC(c2ccccc2OC)N2CCCC2)c1 (centres undefined)	-24.2	-8.3	-14.3	-10.2	50.4*	-0.6
C=C1CCN([C@@H](CC(C)C)C(=O)Nc2nc3ccc(Cl)cc3s2)S(=O)(=O)c2ccccc21	2.8	-3.2	-26.1	21.3	-7.0	0.5
C/C(=N\NC(=O)Cc1csc(N2CCOCC2)n1)c1ccc(Cl)c(Cl)c1	2.1	-4.7	-13.6	5.8	-1.8	3.5
SMILES	M1 PAM	CHRM1 agonist	CHO-K1 Ca antag	M1 PAM parental	CHRM1 antagonist	M1 ag parental
CC(=O)Nc1ccc(OCC(O)CN2CCN(S(=O)(=O)c3ccc(NC(C)=O)cc3)CC2)cc1 (centres undefined)	2.6	-5.1	-11.2	12.8	-5.4	0.4
COc1ccc(C(=O)c2ccc3oc(-c4ccc(OC)cc4)c(-c4ccc(O)cc4)c3c2)cc1	0.6	-1.3	-12.7	-6.2	2.9	0.4
O=C(c1ccccc1)c1n[nH]c(-c2ccccc2)cc1=O	11.3	-5.1	-8.1	19.0	-4.4	0.7
CC(=O)c1c(N2CCCCC2)nc(=S)n(-c2ccccc2)c1C	-17.2	-6.8	-5.1	5.9	15.4	-0.1
CCOc1ccc(S(=O)(=O)N2CCC(C(=O)Nc3ccccc3N3CCCC3)CC2)cc1	2.3	-7.0	-4.0	5.0	-3.1	0.6
O=C(COC(=O)CNC(=O)c1ccc(Br)o1)Nc1ccc2c(c1)OCCO2	2.9	4.4	5.3	2.9	-1.1	0.6
Cc1ccc(Cl)cc1N1CCN(C(=O)C(C)n2ncn3cccc3c2=O)CC1 (centres undefined)	-0.1	3.9	-1.4	15.7	-7.4	5.0
O=c1cc(CN(Cc2ccccc2)Cc2ccccc2)c2ccccc2o1	0.1	-0.5	13.0	-1.1	7.2	0.7
COc1ccc(-n2nc([N+](=O)[O-])c(=NC3CCN(Cc4ccccc4)CC3)n2O)cc1	-22.9	-9.8	-11.7	20.2	25.4*	0.7
CC(C)c1nc(=S)n(-c2ccccc2)[nH]1	3.4	-0.3	28.2*	-7.3	-0.4	-0.2
COc1ccc(NC(=O)/C(=C\c2ccc(F)cc2)NC(=O)c2ccco2)cc1	6.4	-1.5	2.2	-10.3	-0.4	-0.3
CC(C)(C)CN1CCC(Oc2cccc(C(=O)NCCCOc3cccnc3)c2)CC1	-2.6	-4.6	24.4*	-31.8	17.1	0.5
CCOC(=O)N1CCN(C(=O)/C(=C/c2ccc(OC)c(OC)c2)NC(=O)c2ccccc2)CC1	10.6	-4.1	-0.6	12.9	-4.7	-0.1
CCCCN(C(=O)c1cc(S(=O)(=O)N2CCCCCC2)ccc1OC)c1c(N)n(CCC)c(=O)[nH]c1=O	15.6	7.1	24.8*	-36.9	-6.0	-0.2
CC(C)(C)CC(=O)Nc1cc(S(=O)(=O)N2CCOCC2)ccc1N1CCCC1	4.8	-3.4	-21.2	15.8	-24.6	0.4
Cc1ccccc1C(=NCCCN(C)C)c1ccccc1C	-27.6	-15.4	-3.3	18.9	77.2*	0.2
CCOC(=O)c1c(C)n(C)c2cc(-c3ccc(C)cc3)c(O)cc12	-4.3	-4.0	27.7*	-15.9	3.3	0.0
CS/C(=N\N(C)C(N)=O)c1ccccc1	7.9	-5.4	4.3	16.2	-1.1	15.2*
C[C@H](CO)N1C[C@H](C)[C@@H](CN(C)S(=O)(=O)c2ccccc2)Oc2ccc(NC(=O)CCC(F)(F)F)cc2C1=O	-30.9	-10.8	-3.8	-3.7	76.7*	-0.3
